Results filed as inconclusive are left out. Where a call stands in place of a potency, no number is given. Unmarked numbers belong to inactive results. Active and inactive are the calls of the source. The call rests on the fitted dose curve; in most records, active means well fitted inhibition curve with a large enough effect; inconclusive means small, poorly fitted or top-dose-only effect; inactive means no such curve, though single readings can be large or run the other way.

This passage reports Potency and activity change, negative = inhibition results from PubChem BioAssay (NCATS).

A short description of this assay: qHTS to identify inhibitors of the type 1 interferon - major histocompatibility complex class I in skeletal muscle: primary screen against the NCATS Mechanism Interrogation Plate v5.0 (MIPE) Libary (AID 1347411). Further: nearly all actives have a fitted effect of over 65% in size. Particulars: iHSKM cells + IFN-b, HiBiT-tagged MHC-I luminescence, 24 h; series mostly up to 45.8 µM. The method, boiled down:
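Immortalized human C25cl48 myoblasts with HiBit knocked into endogenous HLA-B*08:01 were stimulated with 4.0 ng/ml IFN-beta and exposed to compounds (11-point 1:3 titration, top 46 uM final) for 24 hrs at 37 C; HiBiT lytic luminescence measured.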

For `CC(C)(CO)[C@@H](O)C(=O)NCCC(=O)O`, the Potency result was “inactive”. Still for that read-out and setting: the value for `NCC1CCC(C(=O)O)CC1` (stereo unspecified) was “inactive”; that for `CCC(C)SSc1ncc[nH]1` (stereo unspecified) was “inactive”. Same read-out and setting: to `CN(C(Cc1ccc(OS(=O)(=O)c2cccc3cnccc23)cc1)C(=O)N1CCN(c2ccccc2)CC1)S(=O)(=O)c1cccc2cnccc12` (stereo unspecified) belongs “inactive”; to `Cc1ccc(C2=Nc3ccc(Cl)cc3OC2)cc1`, “inactive”; to `COc1nccc(-c2c(-c3ccc(F)cc3)ncn2C2CCC(O)CC2)n1` (stereo unspecified), “inactive”.

On to `CN[C@@H](C)[C@H]1[C@H](O)C[C@@]2(C)[C@@H]3CC[C@H]4C(C)(C)[C@@H](NC)CC[C@@]45C[C@@]35CC[C@]12C`, for which the activity change, negative = inhibition is 36.7% [at 8.44 µM]. For `CC(NCCc1ccc(O)cc1)C(O)c1ccc(O)cc1` (stereo unspecified), the Potency entry was “inactive”. On the same count and under the same terms, the value for `Nc1[nH]nc2nnc(-c3c(-c4ccccc4)nn4ccccc34)cc12` was “inactive”; that for `Cc1cn([C@@H]2C[C@@H](O)[C@H](CO)O2)c(=O)[nH]c1=O` was “inactive”. The same measure, in the same setting: to `NS(=O)(=O)c1cc(Cl)c(Cl)c(S(N)(=O)=O)c1` belongs “inactive”.
